Screening data deposited in PubChem by National Center for Advancing Translational Sciences (NCATS).
DRD3 antagonist: blocks the human D3 dopamine receptor. P35462. actives 2.5% (n = 360,000). AID 652054. D3R cells, DiscoveRx beta-arrestin luminescence, antagonist mode; active compounds read low. max response, negative = inhibition, %; in the data active = max response below about -50%; inconclusive = no clear call, values can overlap the other calls
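Cells expressing the human receptor were seeded at 1500 cells/well, incubated overnight at 37 degrees C in 5% CO2, then exposed to library compounds with dopamine controls for 90 minutes at 37 degrees C before luminescent detection.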
D1 potentiator: enhances dopamine response at the human D1 receptor; P21728; HEK293 TREx D1 cells, calcium flux, dopamine EC20 potentiation; potentiation, % at 10 µM; actives 0.036% (n = 360,000); AID 504651; in the data active = potentiation above about 30%
Target sequence (P21728 whole entry, looked up): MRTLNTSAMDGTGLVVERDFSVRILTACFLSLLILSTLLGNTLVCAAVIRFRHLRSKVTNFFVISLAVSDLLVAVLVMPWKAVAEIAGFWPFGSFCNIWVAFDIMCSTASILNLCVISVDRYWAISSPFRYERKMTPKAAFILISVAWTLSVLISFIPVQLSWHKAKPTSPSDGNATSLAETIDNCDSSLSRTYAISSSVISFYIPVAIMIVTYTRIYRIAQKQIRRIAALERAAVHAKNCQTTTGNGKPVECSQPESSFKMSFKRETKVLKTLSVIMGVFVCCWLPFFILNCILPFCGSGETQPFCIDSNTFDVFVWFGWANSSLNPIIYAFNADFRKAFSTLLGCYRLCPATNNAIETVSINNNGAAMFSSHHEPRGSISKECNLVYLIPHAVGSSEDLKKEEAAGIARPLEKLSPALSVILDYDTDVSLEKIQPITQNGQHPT
DRD3 agonist: D3 dopamine receptor (human) agonism. D3R DiscoveRx beta-arrestin cells, luminescence, 90 min. max activation, %. actives 0.58% (n = 410,000). AID 652048; in the data active = max activation above about 30%
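Agonist mode: compounds and dopamine controls were applied to plated cells for 90 min at 37 degrees C after an overnight attachment at 1500 cells/well. Luminescent read-out followed 30 - 60 minutes at room temperature with DiscoveRx detection reagent.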
BCR signal inh: chronic active BCR signaling inhibition | ABC-DLBCL IkBa-CBG/CBR reporter, luminescence ratio, 4 h | Potency, µM (series often up to 46.1 µM), usual class: inhibitors | actives 0.05% (n = 340,000); active = well fitted inhibition curve with a large enough effect in the signal ratio, with a control signal flat, not every such curve was filed as active; inconclusive = small, poorly fitted or top-dose-only effect, or effect the other way, or a change in a side signal; the % refers to the signal ratio
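TMD8 human ABC-DLBCL cells with doxycycline-inducible IκBα–green luciferase fusion and unfused red luciferase, in 0.5% FBS medium; compounds up to 46 uM, 4 h at 37C. Green/red luminescence ratio, filter-overlap corrected, fitted to concentration-response curves.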
D1 antagonist: antagonists of human D1 dopamine receptor. HEK293 TREx D1 cells, calcium flux, dopamine EC80; active compounds read low. actives 3.2% (n = 360,000). AID 504652. P21728. activity change, negative = inhibition, % at 10 µM; in the data active = activity change below about -30%
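Inducible Hek293 Trex D1 cells (tetracycline, overnight, 30 C). Calcium dye 30–90 min RT. Antagonist mode: EC80 dopamine added after 180 s compound read.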
D1 ag: activates the human D1 dopamine receptor; P21728; HEK293 T-REx D1 cells, calcium flux, agonist mode; activation, % at 2 µM; actives 1% (n = 360,000); AID 504660; in the data active = activation above about 30%
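Inducible HEK293 T-REx D1 cells, force-coupled to calcium signalling, were plated at 4000 cells/well with tetracycline and held overnight at 30 C. After no-wash calcium dye loading, compound-evoked calcium rise over 180 s flagged agonists.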
A number is an active result; . = inactive; ? = inconclusive; / = no result shown. Sampled rows, rich in hits. Any-hit rate of the full collection: about 6%.

SMILES | DRD3 antagonist | D1 potentiator | DRD3 agonist | BCR signal inh | D1 antagonist | D1 ag
NC(N)=NCC1COC2(CCCCC2)O1 (stereo not given) | / | / | . | / | / | /
Cc1nc(C)c(-c2csc(Nc3ccc(O)cc3C)n2)s1 | . | . | . | ? | -31.6 | .
O=C(CN(C(=O)CCC(=O)Nc1ccccn1)c1ccc(F)cc1)NCc1ccc(F)cc1 | -94 | . | . | . | . | .
COc1ccc(NC(=O)c2cccc([N+](=O)[O-])c2)cc1 | . | . | . | ? | . | .
Cc1nc2c3ccccc3nc(NNC(=O)CCC(=O)N3CCCC(C)C3)n2n1 (stereo not given) | . | . | . | . | -33 | .
C=CCn1c(-c2cccs2)nc2nc3ccccc3nc21 | . | . | . | . | . | .
COC(=O)C[C@@H]1C=C[C@@H](NS(=O)(=O)c2ccccc2OC)[C@@H](CO)O1 | . | / | . | / | / | /
C=CCC[C@@H](Cc1ccc(F)cc1)C(=O)OC[C@@H](Cc1c[nH]c2ccccc12)NC(=O)[C@@H](CC=C)CC(=O)N(CCO)Cc1ccccc1 | . | / | 41 | . | / | /
CC(/C=C/c1ccccc1)=N\NC(=O)c1cc(C)nc2ccccc12 | . | . | . | . | -36 | .
CC1(CCc2ccc3c(c2)OCO3)NCCc2c1[nH]c1ccccc21 (stereo not given) | . | . | . | . | -37.8 | 127.8
CCN(CC)S(=O)(=O)c1ccc(O)c(NC(=O)CN2CCc3ccccc3C2)c1 | . | . | . | . | . | .
COc1ccc(Cn2c(SCc3ccc(C(=O)NC4CCCCC4)cc3)nc3ccncc32)cc1 | / | . | . | / | . | .
COc1ccc(NC(=O)CN2CCN(c3ccc(C)cc3C)CC2)cc1 | . | . | . | . | . | .
Cc1nnc(SCC(=O)Nc2cccc(S(=O)(=O)N(C)c3ccccc3)c2)s1 | . | . | 34 | . | . | 34
CN1CCN(C(CNC(=O)C(=O)Nc2ccc(Cl)cc2)c2cccnc2)CC1 (stereo not given) | / | . | . | / | . | .
C=CCC[C@@H](Cc1ccc(F)cc1)C(=O)OC[C@@H](NC(=O)[C@@H](CC=C)CC(=O)N[C@H](CO)Cc1ccccc1)C(C)(C)C | -63 | / | . | ? | / | /
CCOC(=O)Cc1nn(Cc2nc(-c3ccc(C#N)cc3)cs2)c(=O)c2ccccc12 | . | . | 31 | . | . | .
CCOC(=O)C1CCN(S(=O)(=O)c2cc(-c3onc(C)c3C)ccc2C)CC1 | / | . | . | / | -36.1 | .
C/C=C/c1ccc(OCC(=O)Nc2ccc(OC)c(OC)c2)c(OC)c1 | . | . | . | . | -38 | .
CCc1ccc(/C=C2/SC(N3CCOCC3)=NC2=O)cc1 | . | . | . | . | . | .
CC(=O)NC1(C2CCCCC2=O)CCCCC1 (stereo not given) | -64.7 | . | . | . | . | .
Nc1ccc(SCC(=O)Nc2cccc([N+](=O)[O-])c2)cc1 | . | . | . | . | -48.8 | .
CCN1CCN(c2ccc(S(=O)(=O)N3CCCCC3)cc2NC(=O)COc2ccc(Cl)cc2)CC1 | . | . | . | . | -43 | .
COc1ccc(N2CCN(C(=O)Cn3nnc(-c4cccs4)n3)CC2)cc1 | -102.7 | . | . | . | . | .
Cc1ccc(S(=O)(=O)NN=C2CCc3ccccc32)cc1 | . | / | . | / | / | /
SMILES | DRD3 antagonist | D1 potentiator | DRD3 agonist | BCR signal inh | D1 antagonist | D1 ag
CCN1CCN(c2ccc(NC(=O)c3cc(S(=O)(=O)N4CCCC4)ccc3Cl)cc2)CC1 | . | . | . | ? | -42 | .
CCCCC1=CC2=CC(=O)C(C)(OC(=O)CC)C(=O)C2=CN1c1cccc(C#N)c1 (stereo not given) | . | / | 32 | / | / | /
Cc1c(Cl)cccc1NC(=S)N1CCN(c2ccccn2)CC1 | . | . | . | ? | . | .
COc1ccc(C(=O)Nc2ccc(Nc3ccccc3)cc2)cc1[N+](=O)[O-] | . | . | . | ? | . | .
COC(=O)c1ccc(NC(=O)CC2C(=O)N(c3cccc(F)c3)C(=O)N2CC(C)C)cc1 (stereo not given) | / | . | . | / | -33 | .
OC[C@@H]1[C@@H](c2ccccc2)C(c2ccc(F)cc2)=NN1c1ccccc1 | . | / | 38 | . | / | /
c1ccc(CCn2cnc3ccccc32)cc1 | . | . | . | . | . | .
CCN(Cc1ccccc1)C(=O)Cn1cc(S(=O)(=O)NC)c(S(=O)(=O)NC)c1 | -52 | . | . | . | . | .
